MITF primary – MITF inhibitors, primary screen, biochemical, AlphaScreen, human. inhibition, % at 2.6 µM. 0.91% of 650,000 active. AlphaScreen MITF homodimerization, bead proximity signal. AID 1259374, 2018; in the data active means inhibition above about 50%
GPR151 ag – activators of human GPR151, primary screen, cell-based, PathHunter beta-arrestin, luminescence; PathHunter beta-arrestin GPR151 cells; 1% of 650,000 active; activation, % at 11.2 µM; in the data active means activation above about 4.9%
TEAD-YAP inh – TEAD-YAP interaction inhibition, primary screen, TEAD-YAP interaction inhibitor project, luminescence, HEK-TIYL cells. TEAD-Gal4/YAP UAS-luciferase luminescence. inhibition, % at 9.12 µM. 1.4% of 640,000 active; in the data active means inhibition above about 32%
FBW7 activator – FBW7 E3 ligase activators, primary screen, biochemical, AlphaScreen, human | F-box/WD repeat-containing protein 7 (Homo sapiens), Q969H0 | AlphaScreen FBW7–phospho-cyclin E peptide binding, activator screen | normalized activity (activation), % at 26.1 µM | 0.13% of 650,000 active; in the data active means normalized activity above about 1.9%;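 further: purified mutant Fbw7 with reduced substrate affinity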
GPR151 confirm – GPR151 activators, triplicate retest, confirmation, cell-based, PathHunter beta-arrestin, luminescence | GPR151 PathHunter beta-arrestin cells, 90 min; % of EA-reagent control over plate median | 6,700 tested, under 10 active | activation, % at 11.2 µM | shares compounds with GPR151 ag;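 active means mean percent activation across replicates above the confirmation screen cutoff of 4.91%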
GPR119 counter – GPR119 activators in beta-arrestin cells, counter-screen for GPR151 activator project, cell-based, PathHunter beta-arrestin, luminescence, triplicate; shares compounds with GPR151 ag; 90 min; 0 = compound-well median, 100 = enzyme-acceptor control; activation, % at 11.2 µM; 0.3% of 6,700 active; AID 1508611, 2020;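 active means mean percent activation in the counterscreen above 29.09%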;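 further: counterscreen on off-target GPR119 to flag nonselective hits from the GPR151 activator screen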
Target sequence (Q8TDV5 whole entry, looked up): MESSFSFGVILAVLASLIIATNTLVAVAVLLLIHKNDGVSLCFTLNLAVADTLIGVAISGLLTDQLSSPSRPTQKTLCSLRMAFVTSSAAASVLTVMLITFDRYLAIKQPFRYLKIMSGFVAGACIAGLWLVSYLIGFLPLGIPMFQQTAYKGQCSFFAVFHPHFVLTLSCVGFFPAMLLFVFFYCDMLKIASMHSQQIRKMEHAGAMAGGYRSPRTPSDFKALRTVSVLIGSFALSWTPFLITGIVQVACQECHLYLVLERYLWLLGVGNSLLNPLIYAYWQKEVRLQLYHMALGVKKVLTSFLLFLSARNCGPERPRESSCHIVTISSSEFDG
A number is an active result. An excerpt weighted towards active compounds, which were near 3.5% of everything screened.

How did CCOC(=O)c1sc(/N=C/N(C)C)c(C(=O)OCC)c1C do in these assays?
MITF primary: inactive; GPR151 ag: 11.3; TEAD-YAP inh: inactive; FBW7 activator: inactive; GPR151 confirm: inactive; GPR119 counter: inactive

Results for COCCN(C(=O)Cc1ccc(F)cc1)C1CCN(Cc2ccncc2)CC1 ?
MITF primary: inactive; GPR151 ag: 6.6; TEAD-YAP inh: inactive; FBW7 activator: inactive; GPR151 confirm: inactive; GPR119 counter: inactive

Results for Cc1cc(C)n(-c2cc(NCCNC(=O)C(C)(C)Oc3ccc(Cl)cc3)nc(C)n2)n1 ?
MITF primary: inactive; GPR151 ag: 8.6; TEAD-YAP inh: inactive; FBW7 activator: inactive; GPR151 confirm: inactive; GPR119 counter: inactive

Results for Cc1ccc(C(=O)NC(=S)Nc2ccc(N3CCOCC3)c(Cl)c2)cc1 ?
MITF primary: inactive; GPR151 ag: inactive; TEAD-YAP inh: inactive; FBW7 activator: inactive

What do the screens show for `Cc1c(Cl)cccc1NC(=O)c1ccc(=O)n(Cc2ccc(F)cc2)c1`?
MITF primary: inactive; GPR151 ag: inactive; TEAD-YAP inh: inactive; FBW7 activator: inactive

How did CC(C)OCCCNC(=O)C(=O)NC(C)c1ccccc1 (stereo not given) do in these assays?
MITF primary: inactive; GPR151 ag: 5.3; TEAD-YAP inh: inactive; FBW7 activator: inactive; GPR151 confirm: inactive; GPR119 counter: inactive

Results for Cc1ccc2oc(-c3cccc(NC(=O)COc4cccc(C)c4C)c3)nc2c1 ?
MITF primary: inactive; GPR151 ag: inactive; TEAD-YAP inh: inactive; FBW7 activator: inactive

What do the screens show for `CCN(CC)S(=O)(=O)c1ccc(C(=O)N2CCc3cc(OC)c(OC)cc3C2COc2ccc(C(=O)OC)cc2)cc1` (stereo not given)?
MITF primary: inactive; GPR151 ag: inactive; TEAD-YAP inh: inactive; FBW7 activator: inactive

How did NC(=O)c1cccn1Cc1ccccc1Cl do in these assays?
MITF primary: inactive; GPR151 ag: 5.2; TEAD-YAP inh: inactive; FBW7 activator: inactive; GPR151 confirm: inactive; GPR119 counter: inactive

Results for CCOc1ccc(/C=C2/NC(=S)N(c3ccccc3)C2=O)cc1OC ?
MITF primary: inactive; GPR151 ag: inactive; TEAD-YAP inh: inactive; FBW7 activator: inactive

What do the screens show for `O=C(CCc1nnc(C2(c3ccc(Cl)cc3)CCC2)o1)NCCCN1CCCC1=O`?
MITF primary: inactive; GPR151 ag: inactive; TEAD-YAP inh: inactive; FBW7 activator: inactive

What do the screens show for `CCN(CC)C(=O)c1sc(NC(=S)NCc2ccco2)c(C(=O)OC)c1C`?
MITF primary: inactive; GPR151 ag: 11; TEAD-YAP inh: inactive; FBW7 activator: inactive; GPR151 confirm: inactive; GPR119 counter: inactive

Results for COc1ccc([N+](=O)[O-])cc1/C=C1\C(=O)N(c2ccccc2)N=C1C ?
MITF primary: inactive; GPR151 ag: 8.1; TEAD-YAP inh: inactive; FBW7 activator: inactive; GPR151 confirm: inactive; GPR119 counter: inactive

How did O=C(CSc1nnc(-c2ccco2)o1)c1ccc2c(c1)OCCO2 do in these assays?
MITF primary: inactive; GPR151 ag: 11.7; TEAD-YAP inh: inactive; FBW7 activator: inactive; GPR151 confirm: inactive; GPR119 counter: inactive

How did COC(=O)c1ccccc1NC(=O)CNS(=O)(=O)c1ccc(C)cc1 do in these assays?
MITF primary: inactive; GPR151 ag: inactive; TEAD-YAP inh: inactive; FBW7 activator: inactive

How did CC1Cc2cc(S(=O)(=O)CCC(=O)Nc3ccccc3)ccc2N1C(=O)C1CC1 (stereo not given) do in these assays?
MITF primary: inactive; GPR151 ag: inactive; TEAD-YAP inh: inactive; FBW7 activator: inactive

Results for O=C(Cc1cc(=O)[nH][nH]1)N/N=C/c1c(O)ccc2ccccc12 ?
MITF primary: inactive; GPR151 ag: inactive; TEAD-YAP inh: inactive; FBW7 activator: inactive

Results for COCCNC(=O)CN1C(=O)COc2ccc(Cl)cc21 ?
MITF primary: inactive; GPR151 ag: 7.8; TEAD-YAP inh: inactive; FBW7 activator: inactive; GPR151 confirm: inactive; GPR119 counter: inactive

Results for COc1ccc(Nc2cc(-c3cncc(-c4cccs4)c3)nc(C)n2)cc1 ?
MITF primary: inactive; GPR151 ag: 6.0; TEAD-YAP inh: inactive; FBW7 activator: inactive; GPR151 confirm: inactive; GPR119 counter: inactive

What do the screens show for `Cc1ccc(NC(=O)/C(C#N)=C/c2cccc(O)c2)cc1C`?
MITF primary: inactive; GPR151 ag: inactive; TEAD-YAP inh: inactive; FBW7 activator: inactive

What do the screens show for `CCC(Nc1ncnc2sc(C(=O)N3CCC(C(N)=O)CC3)c(C)c12)c1cccs1` (stereo not given)?
MITF primary: inactive; GPR151 ag: inactive; TEAD-YAP inh: inactive; FBW7 activator: inactive

How did COC(=O)c1ccc(C(=O)Nc2nnc(-c3ccc4c(c3)CCCC4)o2)cc1 do in these assays?
MITF primary: inactive; GPR151 ag: 6.0; TEAD-YAP inh: inactive; FBW7 activator: inactive; GPR151 confirm: inactive; GPR119 counter: inactive

What do the screens show for `O=C(NCCc1nc(-c2ccncc2)n[nH]1)c1cccnc1Cl`?
MITF primary: inactive; GPR151 ag: inactive; TEAD-YAP inh: inactive; FBW7 activator: inactive

Results for O=C(CCCN1C(=O)c2cccnc2C1=O)Nc1ccc(C(F)(F)F)cc1 ?
MITF primary: inactive; GPR151 ag: 9.0; TEAD-YAP inh: inactive; FBW7 activator: inactive; GPR151 confirm: inactive; GPR119 counter: inactive

How did CCOC(=O)N1CCN(c2ccc(S(C)(=O)=O)cc2)CC1 do in these assays?
MITF primary: inactive; GPR151 ag: inactive; TEAD-YAP inh: inactive; FBW7 activator: inactive

What do the screens show for `Cn1c(SCC(=O)NCCc2ccccc2)nnc1-c1ccncc1`?
MITF primary: inactive; GPR151 ag: 6.1; TEAD-YAP inh: inactive; FBW7 activator: inactive; GPR151 confirm: inactive; GPR119 counter: inactive

How did O=C(CSc1nc2[nH]ncc2c(=O)n1-c1ccccc1)Nc1ccc(Br)cc1 do in these assays?
MITF primary: inactive; GPR151 ag: inactive; TEAD-YAP inh: inactive; FBW7 activator: inactive

Results for Clc1cccc(CN2CCN(c3ncccn3)CC2)c1 ?
MITF primary: inactive; GPR151 ag: inactive; TEAD-YAP inh: inactive; FBW7 activator: inactive

How did CC(C)(C)c1ccc2c(c1)N(CC(=O)NC1CCCCCC1)C(=O)CO2 do in these assays?
MITF primary: inactive; GPR151 ag: 5.5; TEAD-YAP inh: inactive; FBW7 activator: inactive; GPR151 confirm: inactive; GPR119 counter: inactive

How did Cc1ccsc1/C=C1\SC(=N)N(c2ccc(F)cc2)C1=O do in these assays?
MITF primary: inactive; GPR151 ag: 23; TEAD-YAP inh: inactive; FBW7 activator: inactive; GPR151 confirm: inactive; GPR119 counter: inactive

Results for CC(=O)N(C)c1nnc(-c2ccccn2)s1 ?
MITF primary: inactive; GPR151 ag: 7.8; TEAD-YAP inh: inactive; FBW7 activator: inactive; GPR151 confirm: inactive; GPR119 counter: inactive
